Assay results from PubChem BioAssay (NCATS).
Records with an inconclusive call do not appear. Values without a mark were called inactive. The source made the active and inactive calls. Calls come from the whole dose curve; as a rule, active = well fitted inhibition curve with a large enough effect; inconclusive = small, poorly fitted or top-dose-only effect; inactive = flat fitted curve, though single readings scatter.

The compounds below were run against Calcium and integrin-binding protein 1 (Homo sapiens) (UniProt Q99828) (assay: Primary qHTS for Identification of Calcium Integrin Binding Protein 1 (CIB1) Competitor (AID 1508620;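 note: GST tagged CIB1 binding a fluorescein labelled alphaIIb integrin peptide tracer; top concentration of the series differs between compounds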)). Conditions: CIB1-GST / FITC-alphaIIb peptide fluorescence polarization; series mostly up to 114 µM; activity change, negative = inhibition: at the top concentration.
Sequence of Calcium and integrin-binding protein 1 (Homo sapiens) (Q99828 whole entry, looked up): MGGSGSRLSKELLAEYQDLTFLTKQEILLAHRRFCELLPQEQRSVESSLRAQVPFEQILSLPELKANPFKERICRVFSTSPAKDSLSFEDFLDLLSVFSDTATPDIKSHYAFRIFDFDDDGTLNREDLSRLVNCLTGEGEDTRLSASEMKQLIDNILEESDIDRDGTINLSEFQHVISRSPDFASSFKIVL
Method in brief: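 CIB1-GST (1 uM final) and compound incubated 15 min at room temperature before adding FITC-alphaIIb peptide tracer (100 nM final). Competition for binding read by fluorescence polarization (ex 480, em 540) after another 15 min at room temperature.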
% is set by controls: 0 for no effect and ±100 for the full control effect.

Structure (SMILES) | activity change, negative = inhibition [%] | Potency
COc1ccc(-c2csc(N3CCC(C(N)=O)CC3)n2)cc1 | -3.29 | 
CCOC(=O)C1CCN(C(=O)C(C)(C)NC(=O)Nc2cccc(OC)c2)CC1 | -6.79 | 
Cc1cc(N(C)S(=O)(=O)c2ccc(NC(=O)Cc3ccc(Cl)c(Cl)c3)cc2)no1 | -4.12 | 
Cc1cc(C)nc(NC(=S)N2CCN(c3nc4ccccc4o3)CC2)c1 | -3.85 | 
O=P(c1ccccc1)(c1ccccc1)c1cnc2ccccn12 | -1.31 | 
COc1ccc(-c2ccc(NC(=O)c3cccs3)cn2)cc1 | 0.114 | 
Cc1cccc(-c2ccc3ncnc(NCc4cccnc4)c3c2)c1 | 5.01 | 
COc1ccc(C2Nc3ccccc3C(=O)N2Cc2ccncc2)cc1COc1c(C)cc(NC(C)=O)cc1C (stereo not drawn) | 2.95 | 
NC(=O)C1CCN(c2nc(-c3ccc(Cl)cc3)cs2)CC1 | 8.47 | 
c1csc(CNc2ncnc3ccc(-c4ccc5c(c4)OCO5)cc23)n1 | 1.57 | 
O=C(O)c1ccc(-n2cccc2/C=C2\SC(=O)N(Cc3ccc(Br)cc3)C2=O)cc1 | 3.61 | 
Cc1nc2ccc(Nc3nc(Nc4c(C)cc(C=CC#N)cc4C)nc4nc[nH]c34)cc2s1 | -15.5 | 
CC(=O)N1CCN(c2ccc(NCc3ccco3)cc2)CC1 | -12 | 
COc1ccc2ccccc2c1CN(C)CC(=O)Nc1ccc(N2CCOCC2)cc1 | -1.81 | 
O=C(COc1ccccc1Br)NCCc1nc2ccccc2[nH]1 | 1.94 | 
Cc1ccccc1C(=O)N1CCc2cc(-c3cccc(NC(=O)Cc4ccc5c(c4)OCO5)c3)ccc21 | 0.879 | 
CN(c1cccc2cccnc12)S(=O)(=O)c1ccccc1 | -2.08 | 
COc1c(Cl)cccc1NC(=O)c1c(NC(=O)Cc2ccccc2)sc2c1CCCC2 | 0.681 | 
CCCN1CCN(c2cccc(Nc3nn4c(=O)c5ccccc5nc4s3)c2)CC1 |  | inactive
O=C1CCc2cc(S(=O)(=O)Nc3cccc(Br)c3)ccc2N1 | -2.16 | 
O=C(/C=C/c1ccc(F)cc1)Nc1cccc([S+](=O)([O-])Nc2ccccc2F)c1 |  | inactive
Cc1cc(C)nc(NCc2ccc(O)c3ncccc23)c1 | 19.8 | 
Cc1nnc(-c2cnn(C)c2N)o1 | -0.941 | 
